# Results from PubChem BioAssay AID1851 (National Center for Advancing Translational Sciences (NCATS), 2009).
# In all, about 16,000 compounds went through this assay and about 5,100 (32%) were called active. Another 25% or so got no clear call; they are omitted. This is one part of the list. A number with no mark means an inactive call. Calls follow the shape of the dose curve; as a rule, active = well fitted curve in the direction sought with a large enough effect; inconclusive = small, poorly fitted or top-dose-only effect, or effect the other way; inactive = no such curve, though single readings can be large or run the other way.
# Target: Cytochrome P450 3A4 (Homo sapiens) (UniProt P08684)
# Assay: Cytochrome panel assay with activity outcomes
# Conditions: recombinant CYP, pro-luciferin dealkylation, luminescence, p450-cyp3a4; series mostly up to 57.1 µM; activity, negative = inhibition: at the top concentration
# % is scaled to controls: 0 for no effect and ±100 for the full control effect.
# Sequence of Cytochrome P450 3A4 (Homo sapiens) (P08684 whole entry, looked up): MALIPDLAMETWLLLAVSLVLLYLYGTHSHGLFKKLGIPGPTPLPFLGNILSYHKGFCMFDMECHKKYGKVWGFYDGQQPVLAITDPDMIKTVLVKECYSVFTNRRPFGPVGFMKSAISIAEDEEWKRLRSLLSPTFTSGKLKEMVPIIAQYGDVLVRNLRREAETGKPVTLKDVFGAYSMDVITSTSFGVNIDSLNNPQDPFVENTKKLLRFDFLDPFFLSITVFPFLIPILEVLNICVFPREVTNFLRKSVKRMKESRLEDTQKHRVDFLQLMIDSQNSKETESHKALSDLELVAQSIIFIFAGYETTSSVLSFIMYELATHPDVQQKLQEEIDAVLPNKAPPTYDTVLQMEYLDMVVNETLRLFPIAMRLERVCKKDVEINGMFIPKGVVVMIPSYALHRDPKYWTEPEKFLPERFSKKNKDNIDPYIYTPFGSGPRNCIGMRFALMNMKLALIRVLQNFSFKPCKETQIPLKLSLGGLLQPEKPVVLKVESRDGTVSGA
SMILES,AC50,"activity, negative = inhibition"
O=c1ccc(Oc2nc(N3CCOCC3)nc(N3CCOCC3)n2)n[nH]1,,-6.83%
O=C(CCN1CCOCC1)Nc1ccc(F)cc1F,,-14.9% [at 11.4 µM]
CCCCOc1ccccc1N,,-7.64%
CC(C)CN1CCC2(CC1)CCN(C(=O)c1csnn1)CC2,,-13.7%
CC(C)(CC(=O)N1CCN(c2ccc(Cl)cc2)CC1)CC1=NS(=O)(=O)c2ccccc2N1,2.51 µM (active),
CCOC(=O)C1=C(CN2c3ccccc3CC2C)NC(=O)NC1c1ccccc1 (stereo not drawn),15.8 µM (active),
CCCCSCc1nc2nc(Cl)c(Cl)nc2[nH]1,,-27.9% [at 11.4 µM]
CC(C)CO/N=C1/C[C@@H](O)[C@@H](O)[C@@H]2[C@@H]3C(=O)N(C[C@@H]4CCCO4)C(=O)[C@H]3CC[C@H]12,,-0.365% [at 11.4 µM]
COc1cccc(C2=CC(c3ccccc3)n3nnnc3N2)c1 (stereo not drawn),,-0.453%
CCCc1cc2c(n1Cc1cc(F)cc(F)c1)C(C)C1CN(C(=O)c3ccccc3)C(C)(C(=O)OC)C21 (stereo not drawn),3.16 µM (active),
O=C(O)CCCSc1ccccc1,,5.11% [at 11.4 µM]
O=C(O)Cn1c(-c2ccccc2)nc2ccccc21,,3.83%
COc1ccccc1NC(=O)CN1CCC(C(=O)c2ccc(F)cc2)CC1,,-1.8% [at 2.29 µM]
CCN(CC)c1ccc(NC(=O)c2cccnc2)c(C)c1,,1.22% [at 2.29 µM]
Cn1cccc1C(=O)N1CCC2(CCCN(c3ncccn3)C2)CC1,,-4.9%
CCOC(OCC)P(=O)(O)CCCNCc1ccc(Cl)c(Cl)c1,,10.5%
c1ccc2c(CSc3nnc(-c4ccncc4)o3)cccc2c1,15.8 µM (active),
O=C1OCc2cccc3cccc1c23,inactive,
CCOc1ccccc1Nc1ccc(N)cc1S(=O)(=O)O,,-9.59% [at 11.4 µM]
CC(=O)N1CCN(C(=O)CC2OC(=O)c3ccccc32)CC1 (stereo not drawn),12.6 µM (active),
CCCC1(C)Nc2ccccc2-c2nc3ccccc3n21 (stereo not drawn),12.6 µM (active),
CC(=O)Nc1ccc(OCC(O)Cn2cnc3ccccc32)cc1 (stereo not drawn),14.1 µM (active),

SMILES,AC50,"activity, negative = inhibition"
O=C(NNC(=O)c1ccccc1O)c1ccc(Cl)cc1,,25.4%
O=C(Nc1ccc2ccccc2c1)c1onc2c1CCCC2,,-20.2%
CC(C)C(NC(=O)C12CC3CC(CC(C3)C1)C2)C(=O)NC1=NCCS1 (stereo not drawn),15.8 µM (active),
Cc1nc2cnc(N(C)C)nc2n(-c2ccccc2)c1=O,,-22.1%
COCC(=O)N1CCC2(CC1)CN(C(=O)Nc1ccccc1)C2,,-5.28%
c1csc(CNCCCN2CCOCC2)c1,,-5.52%
COC(=O)[C@@]1(Cc2ccccc2)[C@H]2c3cc(C(=O)N4CCCC4)n(C)c3C[C@H]2CN1C(=O)c1ccccc1,3.98 µM (active),
CC1(C)S[C@@H]2[C@H](NC(=O)[C@H](C(=O)O)c3ccsc3)C(=O)N2[C@H]1C(=O)O,,-5.72% [at 25.6 µM]
Cc1cccc(NC(=O)Cn2c(=O)n3nc(CCn4nc(C)cc4C)nc3c3ccccc32)c1,5.01 µM (active),
N#C/C(=C\c1cc(Cl)cc(Cl)c1O)C(=O)NC1CCCCC1,15.8 µM (active),
Clc1ccc(SCc2cc(-c3ccccc3)no2)cc1,,-27.4%
N#Cc1cccc(-c2nccc(NCc3cccnc3)n2)c1,0.794 µM (active),
COc1ccc(-c2cc([C@H](O)[C@@H]3CCCCN3)c3ccccc3n2)cc1,,-6.63% [at 11.4 µM]
Cc1c(C(=O)NN2CCN(C)CC2)cccc1[N+](=O)[O-],,-3.79%
N=C(N)SCCc1ccc(OCc2ccc([N+](=O)[O-])cc2)cc1,,-23.5%
COc1ccc2c(c1)Cc1cc(N=[N+]([O-])c3ccc4c(c3)Cc3cc(OC)ccc3-4)ccc1-2,5.01 µM (active),
COC(=O)N1CCC2(CCN(C(=O)Nc3cccc(F)c3)CC2)CC1,,28.7%
O=C1[C@H]2[C@H]3[C@H](O)[C@H](O)C/C(=N/OCc4ccccc4)[C@H]3CC[C@@H]2C(=O)N1C[C@@H]1CCCO1,,-11.3% [at 11.4 µM]
CCOc1cc(/C=C2/NC(=O)N(CC(=O)Nc3cccc(C)c3)C2=O)ccc1OC,1.78 µM (active),
C/C(=N/NS(=O)(=O)c1ccc(C)cc1)P(=O)(O)O,,-8.75% [at 11.4 µM]
CC1=NN(c2ccccc2)C(=O)/C1=C\N1CC(C)OC(C)C1 (stereo not drawn),,-26.3%
COc1ccc(CCNc2nc(-c3cccnc3)cs2)cc1OC,3.16 µM (active),

SMILES,AC50,"activity, negative = inhibition"
O=[N+]([O-])c1cc(/C=N/N2CCN(C3c4ccccc4-c4ccccc43)CC2)ccc1Cl,,-12.7%
O=C(OCCCN1CCCCC1)c1ccc(O)cc1,,-18%
COc1ccc(C(=O)Nc2ccc(Cl)cc2C(=O)NCCN2CCOCC2)cc1,14.1 µM (active),
Cc1noc(C)c1-c1nccc(NCc2cccs2)n1,15.8 µM (active),
C[C@]1(O)CC[C@H]2[C@H]3CC=C4N5CCN=C5CC[C@@]4(C)[C@H]3CC[C@@]21C,,-12.7% [at 11.4 µM]
CSc1nsc(SCc2ccc(Cl)cc2)n1,,11%
COc1ccc(C(=O)NNC(=S)NC(=O)c2ccco2)cc1,,9.96% [at 2.29 µM]
COCCn1nc2cc(C(=O)NCC34CC5CC(CC(C5)C3)C4)ccc2c1OC,,-1.55% [at 2.29 µM]
CN(C)CCCN1CCC2(CCC(C(C)(C)C)CC2)CC1,,1.95% [at 11.4 µM]
CC(C)C(=O)Cc1ccc2ccccc2n1,,-6.02% [at 11.4 µM]
NC(=O)CNC(=O)[C@@H]1CC2(CC(c3ccc(Cl)cc3)=NO2)CN1C(=O)c1ccccc1 (stereo partly drawn),,16.2% [at 2.29 µM]
Fc1ccc(Nc2ccnc(-c3ccccc3C(F)(F)F)n2)cc1,12.6 µM (active),
O=C(CS(=O)c1cccc(C(F)(F)F)c1)Nc1ccccc1Cl (stereo not drawn),7.94 µM (active),
Oc1c(CN2CCOCC2)cc(-c2ccccc2)cc1CN1CCOCC1,15.8 µM (active),
Cc1oc(-c2ccccc2F)nc1CSCC(=O)NCc1ccc2c(c1)OCO2,1 µM (active),
COC(=O)[C@@]1(Cc2ccc(F)cc2)[C@H]2c3cc(C(=O)N(C)C)n(Cc4ccc(C)c(F)c4F)c3C[C@H]2CN1C(=O)c1ccccc1,0.794 µM (active),
CSc1nc(C2CC2)cc(-c2cccs2)c1C#N,,-28.1%
O=C1C[C@@H](O)[C@@H](O)[C@H]2[C@@H]3C(=O)N(Cc4ccc5c(c4)OCO5)C(=O)[C@@H]3CC[C@H]12,3.98 µM (active),
Cc1nc2ccccn2c1/C(O)=C1\C(=O)C(=O)N(CCCn2ccnc2)C1c1ccncc1 (stereo not drawn),11.2 µM (active),
Clc1ccc(Cc2nc(-c3cccnc3)no2)cc1,2.51 µM (active),
CC(C)C(=O)NCCc1nc2ccccc2n1CCCOc1ccc(Cl)cc1,11.2 µM (active),
COCC(=O)N1CCC2(CCCN(c3ncccn3)C2)CC1,inactive,

SMILES,AC50,"activity, negative = inhibition"
CCc1c(C)c(C#N)c2nc3ccccc3n2c1Nc1c(C)n(C)n(-c2ccccc2)c1=O,7.94 µM (active),
COCC(=O)N1CCC2(CC1)CN(C(=O)Nc1cccc(F)c1)C2,,-6.8%
COc1cccc(CNCCNC(=O)c2nonc2N)c1,,3.2%
NN(CC(=O)O)CC(=O)O,,-4.66% [at 11.4 µM]
COc1ccc(-n2c(=O)c(-c3ccc(F)cc3)nc3cnc(N4CCOCC4)nc32)cc1,,-15.1%
CC(=O)[C@H](C(=N)C#N)C(=O)Nc1ccccc1,,3.78% [at 11.4 µM]
CC(C)NC[C@@H](O)c1ccc(O)c2ncccc12,,-1.42% [at 11.4 µM]
O=C(Nc1cccc(NC(=O)c2ccccc2[N+](=O)[O-])n1)c1ccccc1[N+](=O)[O-],10 µM (active),
CCOC(=O)CSc1nnc(Cc2ccccc2)n1-c1cccc(Cl)c1,2 µM (active),
COCCNc1ccnc(-c2ccccc2C)n1,,-23.5%
CCOC(=O)C(C)n1cnc2c(oc3ccccc32)c1=O (stereo not drawn),,7.52%
COc1ccc(CCNC(=O)C2CCCN(Cc3nc(-c4cccc(Cl)c4)oc3C)C2)cc1OC (stereo not drawn),2 µM (active),
CCC(=O)[C@@]1(C)[C@H](C)C[C@@H]2[C@@H]3CCC4=CC(=O)C=C[C@@]4(C)[C@H]3[C@H](O)C[C@]21C,,-6.68% [at 25.6 µM]
COc1ccc(/C=C/C(=O)Oc2cccc(/C=N/NC(=O)COc3c(C)cccc3C)c2)cc1,,10.5%
C=CCN1C(=O)CN=C1Nc1ccccc1,,-22.2%
O=C(O)c1ccccc1C(=O)NCc1ccc(F)cc1,,12.7%
Cc1cccc(C(CC(=O)N2CCCC2)c2ccccc2)c1O (stereo not drawn),2.51 µM (active),
CC(C)NC(=O)N1CC[C@@]2(CCCN(C(=O)c3cccn3C)C2)C1,,3.62%
Cn1c(=O)c(-c2ccccc2)nc2cnc(N3CCNCC3)nc21,,-28%
COc1ccc(CNC(=O)Nc2cccs2)cc1OC,22.4 µM (active),
CCN1CCN(c2nc(C)c3c(n2)CCCC3=O)CC1,,11.2%
Cc1ccc(C2C(C(=O)c3sc(C)nc3C)=C(O)C(=O)N2CCN2CCOCC2)o1 (stereo not drawn),,-18.5%
